This is an account of results in PubChem BioAssay (NCI).

This is part of a sample that, as a whole, favours compounds with a hit. Of some 79,000 tested, about 15% had one in any assay. Unmarked numbers belong to inactive results. Active and inactive are the calls of the source. Cut-off read from the data, not from the text of the source: active = growth inhibition above about 70%; inactive = the rest.

A short description of test [1]: NCI Yeast Anticancer Drug Screen. Data for the rad50 strain (AID 155).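 Note: 0% = growth of vehicle-only cultures of the same strain.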 The conditions noted are these: S. cerevisiae rad50 strain growth inhibition, stronger effect = higher value. An outline of the steps:
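Yeast carrying a defined DNA repair defect were exposed to test compounds, and growth was compared with vehicle-treated controls to give percent inhibition.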

The nature of test [2]: NCI Yeast Anticancer Drug Screen. Data for the mec2-1 strain (AID 157). The conditions noted are these: S. cerevisiae mec2-1 strain, stronger effect = higher value. In outline:
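Readout is yeast growth inhibition, normalised to vehicle-treated controls, in the mec2-1 strain exposed to compound.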

The nature of test [3]: NCI Yeast Anticancer Drug Screen. Data for the sgs1 mgt1 strain (AID 161).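 Note: 0% = growth of cultures given vehicle only.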 The conditions noted are these: S. cerevisiae sgs1 mgt1 strain, stronger effect = higher value. An outline of the steps: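 Percent growth inhibition was derived by comparing compound-exposed mutant yeast with vehicle-exposed cultures. The strain carries alterations in DNA damage repair.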
A short description of test [4]: NCI Yeast Anticancer Drug Screen. Data for the cln2 rad14 strain (AID 165).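 Note: 0% = growth equal to vehicle treated cultures.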 The note with it: S. cerevisiae cln2 rad14 strain, stronger effect = higher value. An outline of the steps:
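Relative to vehicle controls, growth inhibition of compound-treated cln2 rad14 yeast was recorded.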

Test [5] is described as follows: NCI Yeast Anticancer Drug Screen. Data for the bub3 strain (AID 167). The note with it: S. cerevisiae bub3 mutant strain, stronger effect = higher value. An outline of the steps:
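Compounds were applied to a genetically altered yeast strain carrying a cell-cycle control defect. Growth inhibition was scored against vehicle-treated controls.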

The nature of test [6]: NCI Yeast Anticancer Drug Screen. Data for the mlh1 rad18 strain (AID 175). The conditions noted are these: S. cerevisiae mlh1 rad18 strain growth inhibition, stronger effect = higher value. In outline:
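Test agents were incubated with a yeast strain of defined genotype (DNA damage repair defect). Inhibition of growth was derived by comparison with vehicle-exposed cultures.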

Where [7] appears, read: at 5.0 µM (retest, dose inferred, filed as 0.5).
[8] abbreviates: at 50.0 µM (retest, dose inferred, filed as 5.0).

As for `O=c1cc(N=Nc2ccc(Cl)c(Cl)c2)[nH]c(=O)[nH]1`, the growth inhibition in test [1] (setting [7]) is 37%; in test [1] (setting [8]), 95% (active); in test [1] (at 50.0 µM), 85.8% (active); in test [2] (setting [7]), 25%; in test [2] (setting [8]) it was 97% (active); in test [2] (at 50.0 µM), 86.6% (active). Besides, the growth inhibition in test [3] (setting [7]) was 54%; in test [3] (setting [8]), 97% (active); in test [3] (at 50.0 µM) it was 88.7% (active); in test [4] (setting [7]), 32%; in test [4] (setting [8]), 97% (active); in test [4] (at 50.0 µM), 89.5% (active). Moreover, the growth inhibition in test [5] (setting [7]) is 73% (active); in test [5] (setting [8]), 97% (active); in test [5] (at 50.0 µM) it was 86.8% (active); in test [6] (setting [7]), 41%; in test [6] (setting [8]) it was 96% (active); in test [6] (at 50.0 µM) it was 82% (active).
With `COc1ccc(/C=N/NS(=O)(=O)c2ccc(C)cc2)cc1`, the growth inhibition in test [1] (setting [7]) is 13%; in test [1] (setting [8]) it was 83% (active); in test [1] (at 50.0 µM), 94.2% (active); in test [2] (setting [7]), -5%; in test [2] (setting [8]) it was 97% (active); in test [2] (at 50.0 µM), 67.9%. Besides, the growth inhibition is 6% in test [3] (setting [7]); 98% (active) in test [3] (setting [8]); 91.7% (active) in test [3] (at 50.0 µM); 18% in test [4] (setting [7]); 96% (active) in test [4] (setting [8]); 45.4% in test [4] (at 50.0 µM). In addition, the growth inhibition in test [5] (setting [7]) is 23%; in test [5] (setting [8]) it was 94% (active); in test [5] (at 50.0 µM), 46.3%; in test [6] (setting [7]) it was 46%; in test [6] (setting [8]), 98% (active); in test [6] (at 50.0 µM), 97.3% (active).
With `COc1ccc(Nc2nc3ccccc3s2)cc1`, the growth inhibition in test [1] (setting [7]) is 1%; in test [1] (setting [8]), 15%; in test [1] (at 50.0 µM) it was 21%; in test [2] (setting [7]), -3%; in test [2] (setting [8]), 0%; in test [2] (at 50.0 µM), 35.4%. Moreover, the growth inhibition in test [3] (setting [7]) is 0%; in test [3] (setting [8]), 35%; in test [3] (at 50.0 µM), 38.3%; in test [4] (setting [7]) it was -7%; in test [4] (setting [8]), -14%; in test [4] (at 50.0 µM), -66%. Also, the growth inhibition in test [5] (setting [7]) is 5%; in test [5] (setting [8]), 42%; in test [5] (at 50.0 µM) it was 85.8% (active); in test [6] (setting [7]), 10%; in test [6] (setting [8]) it was 15%; in test [6] (at 50.0 µM), 58.7%.
On to `OCCN(CCO)c1cc(/C=C/c2ccnc3ccccc23)nc2ccccc12`, for which the growth inhibition in test [1] (setting [7]) was 7%; in test [1] (setting [8]), 32%; in test [1] (at 50.0 µM), 60.5%; in test [2] (setting [7]) it was 1%; in test [2] (setting [8]) it was 23%; in test [2] (at 50.0 µM), 28.6%. The growth inhibition in test [3] (setting [7]) was 12%; in test [3] (setting [8]), 47%; in test [3] (at 50.0 µM) it was 28.6%; in test [4] (setting [7]), -1%; in test [4] (setting [8]) it was 43%; in test [4] (at 50.0 µM) it was 61.5%. In addition, the growth inhibition in test [5] (setting [7]) is 1%; in test [5] (setting [8]), -13%; in test [5] (at 50.0 µM) it was -12.6%; in test [6] (setting [7]), 9%; in test [6] (setting [8]), 35%; in test [6] (at 50.0 µM) it was 53.4%.
As for `Clc1cc2c(c3ncccc13)OCN(CCc1ccccc1)C2`, the growth inhibition was 5% in test [1] (setting [7]); 8% in test [1] (setting [8]); 98.7% (active) in test [1] (at 50.0 µM); -3% in test [2] (setting [7]); -5% in test [2] (setting [8]); 94.2% (active) in test [2] (at 50.0 µM). In addition, the growth inhibition in test [3] (setting [7]) was 2%; in test [3] (setting [8]), 7%; in test [3] (at 50.0 µM), 99.2% (active); in test [4] (setting [7]), 1%; in test [4] (setting [8]), 16%; in test [4] (at 50.0 µM) it was 78.5% (active). For the same compound, the growth inhibition in test [5] (setting [7]) was 4%; in test [5] (setting [8]), 0%; in test [5] (at 50.0 µM), 69.6%; in test [6] (setting [7]) it was 2%; in test [6] (setting [8]), 10%; in test [6] (at 50.0 µM), 98.4% (active).
For `CN(C)CCCNc1ccc(O)c2c1C(=O)c1ccccc1C2=O`, the growth inhibition in test [1] (setting [7]) is 93% (active); in test [1] (setting [8]) it was 99% (active); in test [1] (at 50.0 µM) it was 89.9% (active); in test [2] (setting [7]) it was 95% (active); in test [2] (setting [8]), 99% (active); in test [2] (at 50.0 µM) it was 87.8% (active). Moreover, the growth inhibition in test [3] (setting [7]) is 96% (active); in test [3] (setting [8]), 99% (active); in test [3] (at 50.0 µM), 88.2% (active); in test [4] (setting [7]), 32%; in test [4] (setting [8]), 98% (active); in test [4] (at 50.0 µM), 67%. The growth inhibition in test [5] (setting [7]) was 92% (active); in test [5] (setting [8]), 98% (active); in test [5] (at 50.0 µM), 89.7% (active); in test [6] (setting [7]) it was 97% (active); in test [6] (setting [8]), 99% (active); in test [6] (at 50.0 µM) it was 89.6% (active).
For the compound `C/C=C/c1cc2c(cc1O)CC[C@@H]1[C@@H]2CC[C@]2(C)[C@@H](O)CC[C@@H]12`, the growth inhibition in test [1] (setting [7]) is 25%; in test [1] (setting [8]) it was 97% (active); in test [1] (at 50.0 µM) it was 89% (active); in test [2] (setting [7]) it was 12%; in test [2] (setting [8]) it was 98% (active); in test [2] (at 50.0 µM), 92% (active). In addition, the growth inhibition in test [3] (setting [7]) is 11%; in test [3] (setting [8]) it was 97% (active); in test [3] (at 50.0 µM), 90.7% (active); in test [4] (setting [7]) it was 6%; in test [4] (setting [8]), 97% (active); in test [4] (at 50.0 µM), 92.7% (active). Besides, the growth inhibition was 22% in test [5] (setting [7]); 99% (active) in test [5] (setting [8]); 91.3% (active) in test [5] (at 50.0 µM); 24% in test [6] (setting [7]); 97% (active) in test [6] (setting [8]); 86.7% (active) in test [6] (at 50.0 µM).
Turning to `CCCCCCc1ccc(O)cc1O`, the growth inhibition in test [1] (setting [7]) was 5%; in test [1] (setting [8]) it was 98% (active); in test [1] (at 50.0 µM), 99.5% (active); in test [2] (setting [7]), -3%; in test [2] (setting [8]), 100% (active); in test [2] (at 50.0 µM) it was 99.8% (active). Also, the growth inhibition was -1% in test [3] (setting [7]); 100% (active) in test [3] (setting [8]); 99.5% (active) in test [3] (at 50.0 µM); -4% in test [4] (setting [7]); 99% (active) in test [4] (setting [8]); 99.5% (active) in test [4] (at 50.0 µM). The growth inhibition is -1% in test [5] (setting [7]); 99% (active) in test [5] (setting [8]); 99.5% (active) in test [5] (at 50.0 µM); -1% in test [6] (setting [7]); 99% (active) in test [6] (setting [8]); 36% in test [6] (at 50.0 µM).
For the compound `O=[N+]([O-])c1ccc(N2CCCC(n3cccc3)C2)c([N+](=O)[O-])c1` (stereo not given), the growth inhibition is 7% in test [1] (setting [7]); 38% in test [1] (setting [8]); 47.6% in test [1] (at 50.0 µM); -2% in test [2] (setting [7]); 5% in test [2] (setting [8]); 46.2% in test [2] (at 50.0 µM). The growth inhibition in test [3] (setting [7]) was 4%; in test [3] (setting [8]), 27%; in test [3] (at 50.0 µM), 61.3%; in test [4] (setting [7]), 12%; in test [4] (setting [8]) it was 49%; in test [4] (at 50.0 µM), 50.2%. The growth inhibition in test [5] (setting [7]) is -9%; in test [5] (setting [8]), 50%; in test [5] (at 50.0 µM), 67.6%; in test [6] (setting [7]) it was 1%; in test [6] (setting [8]) it was 55%; in test [6] (at 50.0 µM) it was 48.5%.
In the case of `CC1C(=O)C(C)C(c2ccccc2)N(C)C1c1ccccc1` (stereo not given), the growth inhibition was 81% (active) in test [1] (setting [7]); 98% (active) in test [1] (setting [8]); 99% (active) in test [1] (at 50.0 µM); 42% in test [2] (setting [7]); 99% (active) in test [2] (setting [8]); 99.1% (active) in test [2] (at 50.0 µM). Besides, the growth inhibition in test [3] (setting [7]) was 81% (active); in test [3] (setting [8]) it was 98% (active); in test [3] (at 50.0 µM), 99.3% (active); in test [4] (setting [7]), 31%; in test [4] (setting [8]), 98% (active); in test [4] (at 50.0 µM), 99% (active). For the same compound, the growth inhibition in test [5] (setting [7]) is 42%; in test [5] (setting [8]), 95% (active); in test [5] (at 50.0 µM), 99.4% (active); in test [6] (setting [7]), 63%; in test [6] (setting [8]), 98% (active); in test [6] (at 50.0 µM), 99.1% (active).
